Experimental findings from PubChem BioAssay AID493242 (Broad Institute, 2011) are described below.

The experiment addresses Replicative DNA helicase DnaB (Mycobacterium tuberculosis (strain ATCC 25618 / H37Rv)) (UniProt P9WMR3). In words: Replicative DNA helicase DnaB intein splicing, Mycobacterium tuberculosis, inhibitor dose response, secondary (AID 493242). The conditions noted are these: DnaB intein splicing assay, plate reader; series mostly up to 35 µM.

SMILES strings stand for the structures. Results with a measured potency or affinity are listed apart. Activity calls are given as the source filed them. The rule behind the calls is not given here.

Chain of Replicative DNA helicase DnaB (Mycobacterium tuberculosis (strain ATCC 25618 / H37Rv)) (P9WMR3 whole entry, looked up): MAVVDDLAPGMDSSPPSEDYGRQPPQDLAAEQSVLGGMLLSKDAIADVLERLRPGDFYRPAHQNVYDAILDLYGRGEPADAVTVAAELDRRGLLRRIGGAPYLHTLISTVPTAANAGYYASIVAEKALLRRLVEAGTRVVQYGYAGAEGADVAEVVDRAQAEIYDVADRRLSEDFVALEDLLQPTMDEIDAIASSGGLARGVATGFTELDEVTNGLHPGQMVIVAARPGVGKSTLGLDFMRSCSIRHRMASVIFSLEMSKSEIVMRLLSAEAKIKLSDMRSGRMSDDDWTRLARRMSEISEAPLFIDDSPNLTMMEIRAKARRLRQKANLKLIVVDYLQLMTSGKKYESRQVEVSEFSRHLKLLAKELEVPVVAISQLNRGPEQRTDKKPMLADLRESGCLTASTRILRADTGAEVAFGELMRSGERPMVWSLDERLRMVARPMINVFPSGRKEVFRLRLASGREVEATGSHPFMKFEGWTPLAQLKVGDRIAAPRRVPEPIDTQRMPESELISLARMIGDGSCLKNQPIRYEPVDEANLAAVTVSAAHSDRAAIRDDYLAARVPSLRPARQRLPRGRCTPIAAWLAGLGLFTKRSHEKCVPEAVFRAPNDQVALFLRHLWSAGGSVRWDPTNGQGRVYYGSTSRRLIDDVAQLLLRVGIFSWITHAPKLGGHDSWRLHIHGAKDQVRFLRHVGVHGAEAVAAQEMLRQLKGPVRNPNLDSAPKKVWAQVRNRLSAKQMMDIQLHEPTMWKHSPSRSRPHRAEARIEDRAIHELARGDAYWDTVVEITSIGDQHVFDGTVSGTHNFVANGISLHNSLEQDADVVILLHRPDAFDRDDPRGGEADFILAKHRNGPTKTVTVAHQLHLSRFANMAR

On to `Nc1cn(-c2ccccc2)nc1-c1ccc(F)cc1`, for which the compound was classed as inactive.
